KB-V1 MDR tox = KB-V1 MDR subline cytotoxicity | KB-V1 MDR cells viability, CellTiter-Glo, 72 h | Potency, µM (doses to about 46.1 µM), hits mostly cytotoxic | actives 3.4% (n = 400,000); also: % is scaled to controls: 0 for no effect and ±100 for the full control effect; nearly all actives have a fitted effect of over 60% in size
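Cells of the MDR subline KB-V1 are plated, dosed with compound at multiple concentrations, and incubated 72 h at 37 degrees C; CellTiter-Glo is then added and luminescence read after 10 min.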
KB-3-1 tox = kills parental KB-3-1 adenocarcinoma cells; actives 1.4% (n = 400,000); KB-3-1 viability, CellTiter-Glo ATP luminescence, 72 h; Potency, µM (doses to about 46.1 µM), usual class: cytotoxic; also: % is scaled to controls: 0 for no effect and ±100 for the full control effect; nearly all actives have a fitted effect of over 60% in size
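KB-3-1 parental drug-naive adenocarcinoma cells in DMEM/10% FBS, incubated 72 h at 37 C with pin-transferred compounds across a concentration series. Viability by CellTiter-Glo luminescence; concentration-response curves fitted after normalization.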
SW480 rerep = DNA re-replication induction in SW480 cells. SW480 DNA re-replication, Hoechst DNA content imaging, 48 h. actives 1.8% (n = 340,000). Potency, µM (series often up to 46.1 µM), for inactives: at the highest dose re-replication activation, actives largely listed as activators. AID 624297; also: % of control where 0% means no effect; nearly all actives have a fitted effect of over 55% in size
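Compounds, transferred as 23 nL by pin tool, were incubated with cells for 48 hr; DNA content per nucleus was then quantified by Hoechst staining and fluorescence plate imaging.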
MCF10A rerep = DNA re-replication induction in MCF 10a cells; MCF 10A DNA re-replication, Hoechst nuclear intensity, 48 h; Potency, µM (highest dose often 46.1 µM), without a hit: at the highest dose activity, positive = re-replication, hits mostly activators; actives 2.9% (n = 350,000); also: % of control where 0% means no effect; nearly all actives have a fitted effect of over 50% in size
PINK1 modulator = PINK1 expression modulation; PINK1 immunofluorescence, high-content cytometry, 24 h; Potency, µM (series often up to 76.6 µM), inactives show top-dose activation (PINK1 increase), hits mostly activators; actives 0.2% (n = 410,000); active = well fitted activation curve with a large enough effect; inconclusive = small, poorly fitted or top-dose-only effect; cell line not stated here; also: % of control where 0% means no effect; nearly all actives have a fitted effect of over 65% in size
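Measures PINK1 amount and localization on or inside mitochondria by immunofluorescence. Stable cells get compounds at 5 concentrations for 24 hours before fixation and staining; CCCP controls included.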
* = called active by the depositor; i = inactive; u = inconclusive; x = no result given; ! = a repeat was not active; [ ] = another dose, or the depositor's remark. In the library only some 6.7% were active in any assay of this set; here they are far more common. Unless noted, calls follow the shape of the dose curve; as a rule, active = well fitted curve in the direction sought with a large enough effect; inconclusive = small, poorly fitted or top-dose-only effect, or another doubt; inactive = no such curve, though single readings can be large; an effect the other way counts as inactive or inconclusive. Potency is read from the fitted curve at half-maximal effect.

SMILES	KB-V1 MDR tox	KB-3-1 tox	SW480 rerep	MCF10A rerep	PINK1 modulator
S=c1[nH]c2ccccc2n1CCc1ccccc1	i	i	x	x	x
Cc1sc2nc(CSCC(=O)Nc3ccccc3C#N)[nH]c(=O)c2c1C	21µM*	i	7%	21%	-1%
Cc1ccc(CNC(=O)C(=O)NCC(c2cccnc2)N2CCN(c3ccccc3F)CC2)cc1 (centres undefined)	u	u	x	x	0%
Cc1cc2c(cc(C(=O)NCCCN3CCOCC3)n2Cc2ccc(Cl)cc2)o1	i	i	18µM*	23µM*	24%[38.3 µM]
COc1cccc(N2CCN(c3ncnc4c3c(-c3ccccc3)cn4-c3ccc(F)cc3)CC2)c1	x	x	x	x	1%
COc1ccc(-c2nnc(SCC(=O)NCCc3ccc(OC)c(OC)c3)nc2-c2ccc(OC)cc2)cc1	i	i	x	x	3%
CC(C)N(C(=O)[C@H]1C[C@H](CC(=O)NCC23CC4CC(CC(C4)C2)C3)C(=O)N2CCc3c([nH]c4ccc(Cl)cc34)[C@]12C)C(C)C	u	u	u	5%	35µM*
CCC(Sc1nc2cc(OC)c(OC)cc2c(=O)n1Cc1ccc(OC)cc1)C(=O)NCCOC (centres undefined)	i	i	-12%[1.84 µM]	25%	0%
CN[C@H]1CC[C@@H](c2ccc(Cl)c(Cl)c2)c2ccccc21	21µM*!	u	u	u	x
Cc1cc(Nc2ccc(Cl)cc2)nc(NCc2ccccc2)n1	21µM*	u	u	u	-3%
COc1cc2ncnc(NCc3cccc(F)c3F)c2cc1OC	i	i	-8%	-8%	2%
COc1cc(NC(=O)Cn2c(=O)nc(-c3ccccc3F)c3cc(Cl)ccc32)cc(OC)c1	x	x	x	x	-1%
Cc1cc(C)c2c(c1)-c1c(ssc1=S)C(C)(C)N2C(=O)CSc1nncn1C	23µM*	21µM*	-4%	u	-3%
Cc1nc2c(sc3nc(N4CCOCC4)c4c(c32)CC(C)(C)OC4)c(-c2ccc(Cl)cc2)c1C(=O)O	i	u	5.2µM*	0.46µM*	21%
CC(C)C[C@H]1CNC(=O)C(=O)N1C[C@@H]1CCCN1C[C@H](Cc1ccccc1)N1C[C@H](Cc2ccccc2)N(CCc2ccccc2)C(=O)C1=O	i	i	x	x	2%
CCc1nc2c(OCc3ccc(F)cc3)cccn2c1N(C)C(=O)CC(C)C	i	i	x	x	5%
CN(CC(=O)NCCc1ccc(S(N)(=O)=O)cc1)Cc1c(F)cccc1Cl	i	i	0%	-5%	0%
O=C1Nc2ccccc2/C1=C/c1cccnc1	i	u	u	u	3%
Cc1ccc(OCC(=O)NNC(=O)c2ccoc2C)c(Br)c1	i	i	0%	-6%	0%
Oc1c(C(Nc2ccccn2)c2cccnc2)cc(Cl)c2cccnc12 (centres undefined)	i	u	6.5µM*	23µM*	2%
O=C1C=C(O)CC(c2ccc(Cl)c(Cl)c2)C1 (centres undefined)	i	i	-1%[9.22 µM]	5µM*	-1%
COCCCNC(=O)c1cc(Cc2ccccc2)sc1N	i	i	x	x	x
CCCn1nnc(NC(=O)c2ccccc2Br)n1	i	i	5.2µM*	18µM*	x
O=C1CC(O)(C(F)(F)F)Oc2c1ccc1ccccc21 (centres undefined)	i	i	u	21µM*	x
CCS(=O)(=O)Nc1cc(-c2cn3ccc(C)cc3n2)ccc1C	i	i	x	x	1%
SMILES	KB-V1 MDR tox	KB-3-1 tox	SW480 rerep	MCF10A rerep	PINK1 modulator
CCC(=O)N1CCC(C)(C(=O)Nc2ccc3c(c2)OCCO3)C1 (centres undefined)	i	i	x	x	1%
CC(C)c1cnc2c(c1SCC(=O)Nc1cccc([N+](=O)[O-])c1)c(=O)n(C)c(=O)n2C	x	x	x	x	0%
Cc1nc2cc(OC3(C)CCN(Cc4ccc(OC(F)(F)F)cc4)C3)ccc2s1 (centres undefined)	i	i	x	x	45µM*
COCCCNC(=O)/C=C1\Sc2ccccc2N(Cc2ccccc2F)C1=O	i	i	18µM*	u	10%
CC(=O)Nc1cc(Br)ccc1O	i	i	-11%	0.73µM*	1%
COc1ccc2oc(-c3ccncc3)cc(=O)c2c1	3.7µM*	u	-10%	-42%	-1%
COc1ccc(Br)c(Cn2c(C)c(C(=O)N(C)Cc3ccc(F)cc3)sc2=O)c1	8.2µM*	u	x	x	-1%
COc1ccccc1-c1cc2nc(-c3ccccc3)cc(N3CCN(C(=O)c4ccco4)CC3)n2n1	u	16µM*	x	x	-1%
COc1ccc(OC)c(/C(O)=C/C(=O)C(=O)Nc2ccccc2OC)c1	9.2µM*	i	-15%	6%	-2%
COc1ccc(C2CC(c3ccccc3)=NN2C(=O)CN2CCN(Cc3ccccc3)CC2)cc1 (centres undefined)	23µM*	u	11%	-1%[9.22 µM]	0%
Cc1cccc(/C=C/C(=O)c2ccc(NC3=NCCCS3)cc2)c1	u	u	9.2µM*	u	-1%
CCCCCCCCCCCCCC[N+](C)(C)Cc1ccccc1	i	18µM*	27µM*	27µM*	1%
COc1ccc(-n2nc([N+](=O)[O-])c(=NCc3cccnc3)n2O)cc1	21µM*	i	-7%	-6%	3%
CC(C)NC(=O)C1C(c2ccccc2)=Nc2ccccc2N1C(=O)c1cc(Cl)cc(Cl)c1 (centres undefined)	u	i	x	x	x
CCOc1ccccc1N1CCN(C(=O)CSc2ccc3c(c2)OCCO3)CC1	12µM*	i	-9%	22%	-2%
Cc1ccc(C)c(NC(=O)c2ccc3c(c2)CCCN3S(C)(=O)=O)c1	i	i	x	x	10%
CC1(C(=O)NC2CCCCC2)CCC(=O)N1Cc1ccc2c(c1)OCO2 (centres undefined)	i	i	-78%	5%	-2%
O=C(O)c1ccccc1Nc1ccccc1C(=O)O	i	i	12%	-3%	u
COc1cc(C(=O)Nc2ccccc2OCc2cc(=O)n3cc(C)sc3n2)cc(OC)c1OC	u	i	x	x	1%
COc1ccc(OC)c(S(=O)(=O)Nc2ccc3oc(C)c(C(C)=O)c3c2)c1	u	i	-5%	18%	1%
CC1=NN(C(=O)c2ccoc2C)C(O)(C(F)(F)F)C1 (centres undefined)	i	i	-56%	u	-1%
Cc1cc(C)cc(C(=O)N2CCN(Cc3ccc4c(c3)OCO4)CC2)c1	i	i	u	1%	1%
O=C(C1CC1)N(CCc1ccccc1)Cc1nc2ccccc2c(=O)[nH]1	16µM*	i	-8%	-1%	1%
COc1ccccc1CN1CCCC2(CCN(C(=O)c3ccco3)CC2)C1	x	x	x	x	0%
CC(C)CC(=O)Nc1ccc(C(=O)NNC(=S)NC(=O)C2CCCCC2)cc1	10µM*	i	0%	-5%	x
Cc1cc2c(cc1C)N(C(=O)CCl)CCN2C(=O)CCl	7.3µM*	15µM*	3.7µM*	4.6µM*	1%
CSc1ccc2c(c1)C(N1CCN(C)CC1)Cc1ccccc1S2 (centres undefined)	i	i	27µM*!	27µM*	-1%
CCc1ccc(OCC(=O)N2c3ccccc3CCc3ccccc32)cc1	18µM*	u	u	u	14%
